The text below walks through data of the supplement of paper PMC9897528.

Unmarked numbers belong to inactive results.
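Further: conidia screened in RPMI 1640 medium under 5% CO2, growth read by spectrophotometer, medium with 0.5% DMSO serving as the untreated reference.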

The subject of the assay is Scedosporium aurantiacum CBS 136046. Briefly: growth inhibition relative to DMSO control (OD600); higher = more antifungal activity, active = 80 or more; extreme values may be limits of the assay. Conditions: 5 µM; 72 h; 37 °C.
Regarding `CN(C)CCNC(=O)c1cccc2cccnc12`, the growth inhibition was 2.13%.
Consider `O=C(O)c1cc(-c2ccc(Br)cc2)nc2ccc(Cl)cc12`, for which the growth inhibition is 15.5%.
`CCOC(=O)/C=C/[C@H](C[C@@H]1CCNC1=O)NC(=O)[C@@H](CC(=O)[C@@H](NC(=O)c1cc(C)on1)C(C)C)Cc1ccc(F)cc1`: the growth inhibition was 1.27%.
Take `O=C(O)[C@H]1C2CCC(CC2)[C@@H]1Nc1nc(-c2c[nH]c3ncc(F)cc23)ncc1F`: the growth inhibition was 10.2%.
With `CC(C)(C)c1ccc(Oc2ccc(N)cc2)cc1` the figure was 15.8%; with `Cc1c(CN(C)C(=O)/C=C/c2cnc3c(c2)C(C)(C)C(=O)N3)oc2ccccc12`, 19.3%; with `OC(Cn1cncn1)(Cn1cncn1)c1ccc(F)cc1F`, 29.9%.
Under `COc1ccc(CNC(=O)C2CCN([C@H](C)c3cccc4ccccc34)CC2)cc1` stands 9.67%.
As for `CC1(C)Cc2c(C#N)c(SCCc3ccccc3)nc(N3CCOCC3)c2CO1`, the growth inhibition was 27.9%.
For `O=C(NC(=O)N1CCCc2ccccc21)c1cccc(Cl)c1`, the growth inhibition was 5.71%.
Regarding `C[C@H](Cn1cnc2c(N)ncnc21)OCP(=O)(O)O`, the growth inhibition is 13.7%.
Regarding `FC(F)(F)Oc1ccc(Nc2ccc3cccc(Cl)c3n2)cc1`, the growth inhibition is 25.3%.
With `CCN(CC)CCCC(C)Nc1ccnc2cc(Cl)ccc12` (stereo not given), the growth inhibition was 21.6%.
As for `CCC[C@@H]1C[C@@H](C(=O)N[C@@H]([C@H]2O[C@H](SC)[C@H](O)[C@@H](O)[C@H]2O)[C@H](C)Cl)N(C)C1`, the growth inhibition was 16.8%.
For `Cc1ccc(Oc2ccccc2-c2csc(N=C3NCCCN3)n2)c(C)c1`, the growth inhibition was 68%.
